Source: PubChem BioAssay (NCATS)
Inconclusive results are not listed. Active and inactive are the calls of the source. The call rests on the fitted dose curve.

assay: Primary qHTS for Huh7 cytotoxicity: counterscreen for inhibitors of MERS-S pseudotyped particle cell entry (AID 1479147); conditions: cell viability read-out; series mostly up to 57.1 µM; activity change, negative = cytotoxicity: at the top concentration
On the % scale 0 is the no-effect control and ±100 the full control effect.

Structure (SMILES) | outcome | activity change, negative = cytotoxicity
CN(C)CCN1C(=O)c2ccccc2N(C)c2ccccc21 | inactive | 
CCCCCCCCCCCCCCCCC(C(=O)O)C(O)(CC(=O)O)C(=O)O (configuration not stated) | inactive | 
C[C@@H](C1=C(CCN(C)C)Cc2ccccc21)c1ccccn1 | inactive | 
CCOc1ccccc1O[C@H](c1ccccc1)[C@H]1CNCCO1 | inactive | 
C=C1c2cccc(O)c2C(O)=C2C(=O)[C@]3(O)C(O)=C(C(N)=O)C(=O)[C@@H](N(C)C)[C@@H]3[C@@H](O)[C@H]12 |  | 2.67% (inactive)
CCOCCn1c(N2CCCN(C)CC2)nc2ccccc21 | inactive | 
CN(C)CCN(Cc1ccccc1)c1ccccn1 |  | -13.9% (inactive)
OC(CCN1CCCCC1)(c1ccccc1)c1ccccc1 | inactive | 
COc1cc(NS(=O)(=O)c2ccc(N)cc2)ncn1 | inactive | 
C[C@@H]1CCC[C@H](C)N1CCCC(O)(c1ccccc1)c1ccccn1 (some centres not stated) | inactive | 
CCN[C@@H]1C[C@H](N)[C@@H](OC2OC(CN)=CCC2N)[C@H](O)[C@H]1O[C@H]1OC[C@](C)(O)[C@H](NC)[C@H]1O (some centres not stated) |  | -16.5% [at 0.573 µM] (inactive)
COc1ccc(C(Cl)=C(c2ccc(OC)cc2)c2ccc(OC)cc2)cc1 |  | -25.2% (inactive)
CN(C)CCC(c1ccccc1)c1ccccn1 (configuration not stated) | inactive | 
CC1CC(=O)NN=C1c1ccc(NCC(C)(C)NCC(O)COc2cc(Cl)ccc2C#N)cc1 (configuration not stated) |  | 0.374% (inactive)
O=C1OC(c2ccc(O)cc2)(c2ccc(O)cc2)c2ccccc21 |  | 2.91% (inactive)
CCC1NC(=O)c2cc(S(N)(=O)=O)c(Cl)cc2N1 (configuration not stated) | inactive | 
CCCCNc1ccc(C(=O)OCCN(C)C)cc1 |  | 0.244% (inactive)
